HIV Env fusion = HIV envelope-mediated fusion inhibition; HeLa-JRFL Env/CEM21 cell fusion, luciferase; inhibition, % at 12.3 µM; 1.1% of 360,000 active;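 active means mean replicate inhibition score of at least 50 and every replicate individually at or above 50; inconclusive means only one of the two criteria met; inactive means mean below 50 and not all replicates reaching 50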;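 further: 0% = plate neutral controls and 100% = maraviroc near 300 nM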
F508del corr = CFTR F508del correction in bronchial cells; activity (quench increase), % at 7.58 µM; AID 720511; CFBE cells, YFP halide quenching; stimulated with forskolin plus potentiator P3; % fluorescence drop versus neutral controls; 0.36% of 350,000 active;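 active means mean added fluorescence quench of at least 8% versus neutral control, with both replicates also reaching 8%; inconclusive means only one of the mean or replicate conditions met; inactive means mean below 8% and not both replicates reaching 8%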;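 further: cells transiently co-express mutant CFTR-F508del with the halide-sensitive YFP; corrector assay measuring rescue of mutant channel to the surface after 24 h compound exposure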
EWS-Fli inh = EWS/Fli transcriptional activity inhibition | AID 651661 | A673 NR0B1-luciferase reporter, viability-normalised | inhibition, % at 12.6 µM | 0.67% of 350,000 active;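 active means mean inhibition of at least 50% after viability correction, with every replicate also passing that limit; inconclusive means mean reaches 50% but only one of two replicates passes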;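 further: firefly luciferase signal divided by Alamar Blue viability fluorescence both relative to DMSO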
PAX8 reporter = PAX8 transcriptional activity inhibition. 1.2% of 360,000 active. inhibition, % at 12.6 µM. RMG-I TPO-luciferase reporter, SteadyGlo, 24 h;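 active means mean replicate inhibition at least 60% with every replicate also reaching 60%; inconclusive means only one of the two criteria is met; inactive means mean below 60% and not all replicates reaching 60%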;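 further: luciferase light reporting Pax8 driven TPO promoter activity; plate controls were median of neutral control wells for no effect and mitoxantrone controls for full effect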
FXN GAA850 act = activators of GAA850 frataxin (FXN) promoter | 0.56% of 360,000 active | HEK293 lucGAA850 FXN promoter luciferase reporter, 24 h; percent of 10 µM SAHA response | activation, % at 6 µM;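 active means activation above the average of all compounds screened plus 3 SD, cutoff fixed separately per campaign, cut at about 7.5% in these data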;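 further: 0% = DMSO wells and 100% = 10 µM SAHA wells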
* = called active by the depositor; i = inactive; ? = inconclusive; · = no result given; ! = not active in a repeat; [ ] = another dose, or the depositor's remark. This is a sample that favours compounds with a hit; in the whole collection about 2.5% have one here.

SMILES	HIV Env fusion	F508del corr	EWS-Fli inh	PAX8 reporter	FXN GAA850 act
C[C@H]1CN([C@@H](C)CO)C(=O)Cc2cc(NC(=O)NC3CCCCC3)ccc2O[C@@H]1CN(C)Cc1ccc(-c2ccccc2)cc1	?	1.5	12.7	103.3*	·
C[C@H](CO)N1C[C@H](C)[C@H](CN(C)C(=O)CN2CCOCC2)Oc2cc(C#Cc3cccc(F)c3)ccc2S1(=O)=O	3.1[16.7 µM]	1.7	-3.2	·	·
CC(=O)c1cccc(-c2ccnc3c2CC(C(=O)NCc2ccc(F)c(F)c2)O3)c1 (centres undefined)	-60.1	1.5	64.6*	?	-3.6
O=C(CCCN1C(=O)/C(=C/c2ccccc2Cl)SC1=S)NNC(=O)c1ccncc1	17.1	-1.1	?	1.0	-7.9
C[C@H](CO)N1C[C@H](C)[C@@H](CN(C)C(=O)Nc2ccnc(N3CCOCC3)c2)OCc2cnnn2CCCC1=O	-1.1	0.3	7.3	90.8*!	-1.4
O=C(Nc1ccc(O)c(-c2nc3ccccc3o2)c1)C1(c2ccc(Cl)cc2)CCCC1	31.0	·	·	15.3	0.5
O=c1c(-c2ccc(O)cc2)coc2cc(OC3OC(CO)C(O)C(O)C3O)cc(O)c12 (centres undefined)	-161.1	2.9	-48.5	-171.0	5.9
C[C@@H]1CCCCO[C@@H](CN(C)S(=O)(=O)c2ccc(F)cc2)[C@H](C)CN([C@@H](C)CO)C(=O)c2cc(NC(=O)c3ccccc3)ccc2O1	-3.3[16.7 µM]	1.0	2.2	8.5	·
COc1ccc(N2CCN(C(c3cc4cc(C)ccc4[nH]c3=O)c3nnnn3Cc3ccccc3)CC2)cc1 (centres undefined)	-208.3	·	·	-12.7	-7.8
C[C@@H]1CCCCO[C@H](CN(C)S(=O)(=O)c2ccc(Cl)cc2)[C@H](C)CN([C@H](C)CO)C(=O)c2cc(N(C)C)ccc2O1	22.8[16.7 µM]	-5.0	9.0	68.4*	·
COCCCNC(=O)C[C@H]1C[C@@]2(C(=O)OC)C(=C[C@H](C(C)(C)C)O[C@@H]2C)N(CCC2=CCCCC2)C1=O	59.8*	-0.4	-4.2	-4.6	·
CN1CCN(c2ccc(NC(=O)c3ccc([N+](=O)[O-])o3)cc2Cl)CC1	i	0.0	29.7	82.2*	1.7
C[C@@H]1CN([C@H](C)CO)C(=O)c2cc(NC(=O)Nc3ccccc3)ccc2O[C@@H](C)CCCCO[C@@H]1CN(C)C(=O)Cc1ccccc1	4.1[16.7 µM]	-2.0	-13.0	-3.5	·
COCC(=O)N(C)C[C@H]1Oc2ncc(Br)cc2C(=O)N([C@H](C)CO)C[C@H]1C	79.9*[16.7 µM]	-0.9	-17.9	5.1	·
Cc1ccc(Nc2nc(CSc3nnc(-c4cccnc4)n3-c3ccccc3F)cs2)cc1	11.3	8.6*	1.2	5.0	-0.7
Cc1oc(-c2ccc(Cl)cc2)nc1CN1CCCC(C(=O)NCc2cccnc2)C1 (centres undefined)	86.7*	·	·	25.4	-1.9
Cc1cccc(S(=O)(=O)N2CCCCN3[C@H](CO)[C@@H](c4ccc(-c5ccccc5)cc4)[C@@H]3C2)c1	·	1.5	-3.6	16.8	·
CCc1ccccc1NC(=O)CN1C(=O)c2ccccc2S1(=O)=O	-7.0	-0.9	4.4	3.9	-1.7
O=[N+]([O-])c1ccc2nc(SCc3cn4cc(Cl)ccc4n3)[nH]c2c1	112.4*	·	·	5.7	1.2
O=C(Nc1ccc(F)cc1)N[C@H]1CC[C@@H](CC(=O)N2CCOCC2)O[C@H]1CO	-7.1[16.7 µM]	3.1	0.9	3.9	·
C[C@@H]1CN([C@@H](C)CO)C(=O)Cc2cc(NC(=O)Cn3cnnn3)ccc2O[C@H]1CN(C)S(=O)(=O)c1ccccc1	2.3[16.7 µM]	-0.4	4.5	-14.3	·
Cc1ccc(-n2nc3ccc(NC(=O)/C=C/c4ccco4)cc3n2)cc1	·	-3.0	-12.5	68.4*	4.4
C[C@H](CO)N1C[C@H](C)[C@@H](CN(C)Cc2ccccc2)Oc2ncc(-c3cccnc3)cc2C1=O	7.4[16.7 µM]	-2.2	-9.7	·	·
CC(C)(C)CC(C)(C)NC(=S)Nc1ccc2nc(-c3ccccn3)c(-c3ccccn3)nc2c1	58.1*	·	·	24.1	-1.0
Cc1cccc([C@@H]2[C@@H]3C(=O)N(Cc4ccccc4)C(=O)[C@@H]3[C@]3(CC(C)C)C(=O)N(c4cccc(Br)c4)C(=O)N23)c1	·	·	·	·	-1.0
SMILES	HIV Env fusion	F508del corr	EWS-Fli inh	PAX8 reporter	FXN GAA850 act
CO[C@@H]1CN(C)C(=O)c2ccc(NC(=O)C3CC3)cc2OC[C@@H](C)N(Cc2ccccc2)C[C@@H]1C	·	0.6	-3.0	·	·
CCc1ccc(NC(=O)c2nc(S(=O)(=O)Cc3ccccc3)ncc2Cl)cc1	?	2.2	·	53.2	-8.7
Cn1c(CCN2CCN(c3ccccn3)CC2)nc2cc(NS(=O)(=O)c3ccccc3)ccc21	7.0	-1.7	·	72.2*	1.1
Cc1noc(C)c1S(=O)(=O)Nc1ccc2c(c1)C(=O)N([C@@H](C)CO)C[C@@H](C)[C@@H](CN(C)Cc1ccc(C(F)(F)F)cc1)OCCCC[C@H](C)O2	-0.5[16.7 µM]	2.0	·	67.6*	·
C[C@@H]1CN([C@H](C)CO)C(=O)c2cc(NC(=O)Nc3ccc(F)cc3)ccc2O[C@@H](C)CCCCO[C@H]1CN(C)S(=O)(=O)c1ccccc1	48.3[16.7 µM]	2.2	16.2	87.8*	·
COCCn1c(C(=O)N(C)C)cc2c1C[C@H]1CN(C(=O)c3ccccc3)[C@@](Cc3ccc(F)cc3)(C(=O)OC)[C@@H]21	-3.5	0.0	-2.7	-0.1	·
Cc1sc(NC(=O)c2ccco2)c(C(c2cccnc2)N2CCC(C)CC2)c1C (centres undefined)	62.1*	·	·	12.7	-6.0
COc1ccc(S(=O)(=O)Nc2ccc3c(c2)C(=O)N([C@@H](C)CO)C[C@H](C)[C@@H](CN(C)C(=O)Nc2ccc(C(F)(F)F)cc2)OCCCC[C@H](C)O3)cc1	24.4[16.7 µM]	-1.3	9.5	64.5*	·
COCC(=O)N1[C@H](CO)[C@@H](c2ccc(-c3ccccc3)cc2)C12CN(C(C)=O)C2	·	3.5	4.7	2.7	·
CC[C@@]12C(=O)N(c3cccc(Br)c3)C(=O)N1[C@H](c1cccc(C)c1)[C@@H]1C(=O)N(Cc3ccccc3)C(=O)[C@@H]12	64.7*	-1.7	6.5	-12.4	-6.4
C=CC[n+]1c(-c2ccc(OC)c(OC)c2)csc1NNC(=O)Nc1ccccc1	74.1*	·	·	·	0.4
Cc1ccc(S(=O)(=O)Nc2ccc3c(c2)C(=O)N([C@H](C)CO)C[C@H](C)[C@@H](CN(C)C(=O)Nc2c(C)noc2C)O3)cc1	-21.2[16.7 µM]	-0.6	-0.7	1.5	·
CC=Cc1ccc2n(c1=O)C[C@@H]1[C@@H](CO)[C@H](C(=O)NCCC)[C@H]2N1CCC(F)(F)F (mixture of isomers)	·	-0.4	8.6	-7.7	·
CCc1ccc(-c2nc(CN3CCC(C(=O)NCCc4ccc(OC)c(OC)c4)CC3)c(C)o2)cc1	68.4*	·	·	·	-1.7
COC(=O)[C@]12C[C@H](CC(=O)NCCc3ccccc3OC)C(=O)N(CCC3=CCCCC3)C1=C[C@H](C(C)(C)C)O[C@@H]2C	60.9*	2.6	9.1	19.5	·
Cc1ccc2nc3n(c(=O)c2c1)-c1cc2ccccc2cc1C(=O)NC3Cc1ccc(O)cc1 (centres undefined)	·	-0.8	62.1*	50.0	-8.6
C[C@@H]1CN([C@H](C)CO)C(=O)c2cc(-c3cccnc3)cnc2O[C@@H]1CN(C)C(=O)NC1CCCC1	-16.9[16.7 µM]	-1.3	-17.3	·	·
Cc1ccccc1-c1noc(-c2cccs2)n1	-175.5	-2.2	-136.8	-74.4	1.2
